USP28 block – human USP28 deubiquitinase inhibition; purified USP28, Ub-rhodamine cleavage fluorescence, 30 min; inhibition, % at 25 µM; actives 3% (n = 47,000); AID 1645857
Target sequence (Q96RU2 whole entry, looked up): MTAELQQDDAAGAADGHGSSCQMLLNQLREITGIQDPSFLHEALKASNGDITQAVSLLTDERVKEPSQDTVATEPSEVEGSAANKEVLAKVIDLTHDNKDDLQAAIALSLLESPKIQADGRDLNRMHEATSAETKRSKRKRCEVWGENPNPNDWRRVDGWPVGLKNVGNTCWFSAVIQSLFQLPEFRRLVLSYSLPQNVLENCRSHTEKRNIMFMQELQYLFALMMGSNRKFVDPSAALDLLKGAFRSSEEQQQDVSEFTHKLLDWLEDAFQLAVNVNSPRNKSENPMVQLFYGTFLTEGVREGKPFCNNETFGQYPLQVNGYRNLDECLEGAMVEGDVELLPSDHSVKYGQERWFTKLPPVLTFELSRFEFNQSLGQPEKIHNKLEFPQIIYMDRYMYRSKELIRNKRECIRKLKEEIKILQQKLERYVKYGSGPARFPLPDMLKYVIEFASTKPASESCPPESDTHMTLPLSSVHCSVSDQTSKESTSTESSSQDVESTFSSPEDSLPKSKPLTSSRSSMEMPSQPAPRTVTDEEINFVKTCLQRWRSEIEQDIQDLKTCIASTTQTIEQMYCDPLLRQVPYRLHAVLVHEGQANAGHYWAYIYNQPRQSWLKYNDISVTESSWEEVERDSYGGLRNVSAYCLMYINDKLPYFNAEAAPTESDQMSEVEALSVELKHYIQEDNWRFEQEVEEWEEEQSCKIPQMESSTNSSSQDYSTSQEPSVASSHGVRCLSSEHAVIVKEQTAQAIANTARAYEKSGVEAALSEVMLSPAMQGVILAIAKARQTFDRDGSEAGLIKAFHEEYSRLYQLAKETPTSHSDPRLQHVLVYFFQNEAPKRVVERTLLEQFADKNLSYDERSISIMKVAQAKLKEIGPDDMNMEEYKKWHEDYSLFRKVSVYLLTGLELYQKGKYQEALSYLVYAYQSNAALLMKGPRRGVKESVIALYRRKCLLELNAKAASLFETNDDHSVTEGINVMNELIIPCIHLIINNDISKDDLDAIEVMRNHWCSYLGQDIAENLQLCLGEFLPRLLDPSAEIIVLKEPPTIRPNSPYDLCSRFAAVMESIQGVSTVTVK
USP30 inh – inhibitors of human USP30 deubiquitinase; AID 1645860; inhibition, % at 25 µM; purified USP30, Ub-rhodamine cleavage fluorescence; actives 5.3% (n = 47,000); Q70CQ3
Each line names hits and unclear results; the compound was inactive in the other large screens. The list is not random: actives were taken first. Their share in the collection is about 7%. Rule as the data show it: active = inhibition above about 30%; inactive = the rest.

Cn1cc(-c2cnc(-c3cccnc3)nc2)cc1C(=O)NCc1ccccc1	none
CCc1noc(C)c1C(=O)N1C[C@H]2CC[C@@H](N(C)c3cccnn3)[C@H]2C1	none
Cc1ccc(N2C(=O)c3cccnc3C2CC(=O)N2CCC(C)CC2)cc1 (stereo not given)	none
Cc1noc(-c2cccn(Cc3cccc(C(F)(F)F)c3)c2=O)n1	USP28 block 76.4
Cc1ccc(C2CC(c3ccccc3)n3ncnc3N2C(=O)c2ccccc2)cc1 (stereo not given)	none
COc1ccc(C2CC(c3ccc(OC)cc3)n3ncnc3N2C(=O)C2CC2)cc1 (stereo not given)	USP30 inh 37
CN1CC[C@@H]2[C@H]1C(=O)NC[C@H](CCC(=O)N1CCN(c3ccccn3)CC1)N2C	USP28 block 44
O=c1[nH]c2ccccc2c(=O)n1CCc1nc(-c2ccncc2)no1	none
O=C1CC(c2nc3ccccc3n2CCOc2ccc(Cl)cc2)CN1c1ccccc1 (stereo not given)	USP30 inh 72.4
Cc1cc(=O)n2[nH]c(CNc3cccc(C(F)(F)F)c3)nc2n1	USP30 inh 31
O=c1ccc(S(=O)(=O)N2CCOCC2)cn1Cc1ccc(F)cc1	none
CC1=C(C(=O)Nc2ccc(C)cc2C)C(c2cccc(OCc3ccccc3)c2)n2ncnc2N1 (stereo not given)	none
Cc1nn(-c2cccc(C(F)(F)F)c2)c2c1C(c1ccccc1)N1C=C(Cl)C=C(Cl)C1=N2 (stereo not given)	none
Cc1[nH]c2ccccc2c1C(=O)COc1ncnc2sc(C)c(C)c12	none
O=C(Nc1nccn(-c2cccc(F)c2)c1=O)c1ccccn1	USP28 block 71.7, USP30 inh 90.8
COc1ccc(C(=O)Nc2cccc(S(=O)(=O)NC3=NCCCCC3)c2)cc1	USP28 block 40
COc1cc(N)c(Cl)cc1C(=O)OCC(=O)Nc1ccc2c(c1)OCCO2	USP28 block 37.0
CCN(CC)C(=O)c1sc(NC(=O)/C=C/c2c(F)cccc2Cl)c(C#N)c1C	none
CCOCC(=O)N1CCC2(C/C=C/Cc3ccccc3OCC(=O)NCCNC2=O)CC1	none
Fc1cccc(CN2CCC[C@@H](Cn3nnc(-c4ccccn4)n3)C2)c1	none
O=C(NCCc1ccccc1)c1nc(N2CCOCC2)c2ccccc2n1	none
COC(=O)c1cccc(Nc2c(-c3ccc(OC)cc3)nc3cnccn23)c1	none
O=C(CSc1ncnc2c1oc1ccccc12)Nc1ccc2c(c1)OCCO2	none
COc1ccc(NCc2nc3ccccc3n2Cc2ccccc2)cc1	none
O=C(Oc1ccc2ccccc2c1)c1ccccc1Oc1ccccc1	none
Cc1ccc(-n2nc(C(=O)N3CCN(c4ccccn4)CC3)c3ncn(C)c(=O)c32)cc1	none
Cc1nn(-c2ccccc2)c2c1c(-c1ccccc1)cc(=O)n2CC(=O)N1CCOCC1	none
Cc1cccc(CNc2cc(-n3ccnc3)ncn2)c1	none
NS(=O)(=O)c1ccc(CCNC(=O)COC(=O)c2cc(-c3ccc(Cl)cc3)nc3ccccc23)cc1	USP28 block 36.7, USP30 inh 39.4
COc1cccc(NC(=O)c2cc(-c3cccs3)on2)c1	USP28 block 32, USP30 inh 34
O=C(c1ccc(CN2C(=O)C3CCCN3C(=O)c3ccccc32)cc1)N1CCCCCC1 (stereo not given)	none
Cc1ccc(CNC(=O)Cn2c(=O)n(CCCC(=O)NCc3ccc(F)cc3)c(=O)c3ccccc32)cc1	none
Cc1ccc(NC(=O)COC(=O)CCCC2=NS(=O)(=O)c3ccccc3N2)c(C)c1	none
CN(Cc1nc2ccccc2s1)Cc1cc(F)cc2cccnc12	none
CNC(=O)c1ccc(S(=O)(=O)NC(c2ccc(Cl)cc2)C2CC2)cc1 (stereo not given)	none
Cc1cc(=O)n2[nH]c(CNc3cccc(Cl)c3)nc2n1	none
Cc1c(C(=O)NCc2ccccc2Br)cc(-c2ccccc2)n1C	USP30 inh 32
Cc1ccc(C(=O)N2CCC3(CC2)OCCN3S(=O)(=O)c2ccccc2)cc1	none
Cc1cc(=O)n(CC(=O)Nc2ccccc2C)c(Nc2ccc(F)cc2)n1	USP30 inh 73
Cc1ccc(NC(=O)c2nnn(-c3ccccc3)n2)cc1F	USP28 block 55.7
CCCC(=O)N1CCC[C@@H]1Cn1c(C(F)(F)F)cc(=O)c2cc(C)ccc21	none
Cc1cccc(C(=O)OCC(=O)Nc2ccc3[nH]c(=O)[nH]c3c2)c1	USP28 block 48, USP30 inh 77
COc1cccc(-c2noc3ncnc(N4CCN(C)CC4)c23)c1	none
Cc1ccc(CNC(=O)c2cnn(-c3ccc([N+](=O)[O-])cc3)c2C2CCNCC2)cc1	USP30 inh 44
Cc1ccc(N2CC(c3nc4ccccc4n3CCCOc3ccccc3)CC2=O)cc1 (stereo not given)	USP30 inh 55.9
O=C(CSc1ccc2nnc(-c3cccc(F)c3)n2n1)N1CCCc2ccccc21	USP28 block 44.5, USP30 inh 72.9
COCCCn1c(SCC(=O)Nc2ccccc2C(=O)OC)nc2ccccc2c1=O	USP30 inh 70
O=C(NCc1ccco1)N1CCN(C(=O)C23CC4CC(CC(C4)C2)C3)CC1	none
CNC(=O)CN1CCO[C@H]2CN(C(=O)c3cccc(F)c3)C[C@H]21	none
Cc1ccccc1C(=O)N1CCCC2(CCCN2C)C1 (stereo not given)	none
Cc1cnnn1-c1ccc(C(=O)Nc2ccc(Cl)cc2Cl)cc1	USP28 block 36.9, USP30 inh 80.8
Cc1nc(-c2noc3ccc(C(=O)N4CCCN(C)CC4)cc23)cs1	none
O=C(COc1ccc(Cl)cc1)N1CCC(c2c[nH]c3ccccc23)(c2c[nH]c3ccccc23)CC1	USP30 inh 39
Cn1cc(S(=O)(=O)Nc2ncn(Cc3ccc(Cl)cc3)n2)cn1	none
N#Cc1cccc(NC(=O)N2CCC(c3nc4c(nnn4Cc4ccc(F)cc4)c(=O)[nH]3)CC2)c1	none
COc1ccc(OCCn2c(C3CC(=O)N(c4cccc(C)c4)C3)nc3ccccc32)cc1 (stereo not given)	USP30 inh 34.0
CC(C)(C)c1ccc(C(=O)N2CCC3(CC2)N=C(c2ccc(Cl)cc2)C(=O)N3)cc1	none
Cc1ccc(-c2nc(CN3CCCC3Cn3cncn3)cs2)o1 (stereo not given)	none
Cc1nc(C2=C(O)CN(c3ccc(S(N)(=O)=O)cc3)C2=N)sc1C	none
Cc1ccc(-c2cc3c(N4CCCC(C(=O)NCc5ccccc5)C4)nccn3n2)c(C)c1 (stereo not given)	none
O=C(Nc1ccccc1)N1CCC2(CN(Cc3ccccc3F)C2)C1	none
Cc1ccc(C)c(Nc2nc3c(S(=O)(=O)c4ccccc4)nnn3c3ccccc23)c1	none
O=C(Cn1c(=O)n(Cc2ccc(F)cc2)c(=O)c2ncccc21)Nc1ccccc1	USP30 inh 64.9
O=C(Nc1cnc(N2CCCCCC2)nc1)c1ccc(F)cc1	none
CCCCOc1cccc(C(=O)Nc2nc3ccc(S(C)(=O)=O)cc3s2)c1	USP30 inh 36
O=c1[nH]c(=O)c2c(-c3cccc4ccccc34)ccnc2[nH]1	none
O=C(Nc1ccc(Oc2ccccc2)cc1)c1c(F)cccc1Cl	none
Cc1sc(NC(=O)CN2CCCC2)nc1-c1ccc2c(c1)CCN2C(=O)c1cccc(F)c1	USP30 inh 34.9
CCN1CC2(CC1=O)CN(C(C)=O)CCN(S(=O)(=O)Cc1ccccc1)C2 (stereo not given)	none
COc1cccc2cc(C(=O)Nc3nc(-c4ccncc4)cs3)oc12	USP30 inh 31
Cc1ccc(C)c(NC(=O)COC(=O)C(Cc2c[nH]c3ccccc23)NC(=O)c2ccccc2Cl)c1 (stereo not given)	none
Cc1cccc(N2C(=O)c3cccnc3C2CC(=O)N2CCC(C)CC2)c1 (stereo not given)	none

Assay outcomes (PubChem)
